Assay results published in the supplement of paper PMC10849652.
Targets with a hit are over-represented here; the source holds about 7,900 in all. About 0.6% of all pairs of compound and target were hits. Values without a mark were called inactive.

Assays:
Assay in all cases: log2 fold change, soluble protein after heating vs DMSO (PISA); higher = thermal stabilisation; K562 cells, 10 uM, 30 min; active = over 0.2 and 3.5 SD of the protein, either way, in both replicates (recomputed)
[1] = compound: C1=CC=C(C=C1)[C@H](COC2=CC3=C(C=C2)NC(=O)N3)NC(=O)C4=CC=CN(C4=O)CC5=CC(=C(C=C5)F)F
How it was run: (§1)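 K562 cells at 2×10^6 cells/mL were exposed to 10 μM compound for 30 min, then aliquots were heated for 3 min across 48°C-58°C, pooled, and extracted in PBS containing 0.5% NP-40 at 4°C. The supernatant after 21,000xg for 90 min was taken as soluble protein and measured by TMTpro 16plex LC-MS/MS with channel sums equalised. Thermal stability is reported relative to control samples, with values from duplicates. Fold changes are given on a log2 scale.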

[2] = compound: CC1=C(SC2=C1C(=N[C@H](C3=NN=C(N32)C)CC(=O)N)C4=CC=C(C=C4)Cl)C
How it was run: as §1

[3] = compound: CC1=C2C(=CC=C1)N=C(N(C2=O)C3=CC=CC=C3C)CN4C=NC5=C(N=CN=C54)N
How it was run: as §1

[4] = compound: Cc1sc2c(c1C)C(c1ccc(Cl)cc1)=N[C@@H](CC(=O)OC(C)(C)C)c1nnc(C)n1-2
How it was run: as §1

[5] = compound: c1ccc([C@@H]2C[C@H]2NC2CCNCC2)cc1
How it was run: as §1

Sequence of UniProt Q9BY66 (Q9BY66 whole entry, looked up): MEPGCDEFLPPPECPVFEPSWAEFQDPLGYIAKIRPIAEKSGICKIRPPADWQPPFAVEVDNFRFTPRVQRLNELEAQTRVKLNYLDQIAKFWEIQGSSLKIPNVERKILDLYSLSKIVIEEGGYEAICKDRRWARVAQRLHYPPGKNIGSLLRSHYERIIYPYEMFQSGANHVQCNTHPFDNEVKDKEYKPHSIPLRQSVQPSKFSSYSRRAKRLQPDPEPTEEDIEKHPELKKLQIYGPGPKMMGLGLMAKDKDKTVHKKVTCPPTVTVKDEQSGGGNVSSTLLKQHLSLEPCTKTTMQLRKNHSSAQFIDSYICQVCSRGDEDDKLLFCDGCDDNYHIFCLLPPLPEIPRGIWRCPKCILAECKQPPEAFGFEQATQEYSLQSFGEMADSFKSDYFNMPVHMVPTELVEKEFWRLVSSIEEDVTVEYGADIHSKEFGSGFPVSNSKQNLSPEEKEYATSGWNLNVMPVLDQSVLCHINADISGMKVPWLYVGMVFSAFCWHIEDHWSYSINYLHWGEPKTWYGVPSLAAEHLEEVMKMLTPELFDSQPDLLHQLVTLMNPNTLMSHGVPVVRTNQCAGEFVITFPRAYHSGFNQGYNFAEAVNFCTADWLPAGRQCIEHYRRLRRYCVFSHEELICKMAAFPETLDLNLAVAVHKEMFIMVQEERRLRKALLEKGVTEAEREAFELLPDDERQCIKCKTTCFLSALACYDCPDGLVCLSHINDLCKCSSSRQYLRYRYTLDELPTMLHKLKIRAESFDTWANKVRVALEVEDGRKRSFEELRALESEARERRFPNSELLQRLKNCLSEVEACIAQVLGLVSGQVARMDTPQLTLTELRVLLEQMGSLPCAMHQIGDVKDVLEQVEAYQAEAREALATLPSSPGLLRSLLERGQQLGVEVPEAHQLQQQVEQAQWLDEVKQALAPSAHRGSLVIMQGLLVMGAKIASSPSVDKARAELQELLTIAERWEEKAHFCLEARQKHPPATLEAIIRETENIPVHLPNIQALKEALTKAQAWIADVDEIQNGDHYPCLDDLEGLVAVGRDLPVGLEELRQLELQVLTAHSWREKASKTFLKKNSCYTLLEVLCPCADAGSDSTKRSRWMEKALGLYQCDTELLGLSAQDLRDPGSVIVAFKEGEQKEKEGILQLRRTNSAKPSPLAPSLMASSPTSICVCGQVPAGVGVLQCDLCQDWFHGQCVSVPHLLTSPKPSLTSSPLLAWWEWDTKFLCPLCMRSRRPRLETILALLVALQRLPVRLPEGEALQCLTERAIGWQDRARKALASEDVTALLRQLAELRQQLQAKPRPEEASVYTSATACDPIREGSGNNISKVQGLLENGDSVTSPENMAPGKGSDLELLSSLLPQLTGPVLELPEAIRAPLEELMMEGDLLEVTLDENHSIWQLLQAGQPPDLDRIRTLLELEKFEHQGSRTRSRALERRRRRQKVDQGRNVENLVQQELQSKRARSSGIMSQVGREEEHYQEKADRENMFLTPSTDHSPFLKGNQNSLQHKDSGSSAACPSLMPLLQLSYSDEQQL
Sequence of UniProt P02545 (P02545 whole entry, looked up): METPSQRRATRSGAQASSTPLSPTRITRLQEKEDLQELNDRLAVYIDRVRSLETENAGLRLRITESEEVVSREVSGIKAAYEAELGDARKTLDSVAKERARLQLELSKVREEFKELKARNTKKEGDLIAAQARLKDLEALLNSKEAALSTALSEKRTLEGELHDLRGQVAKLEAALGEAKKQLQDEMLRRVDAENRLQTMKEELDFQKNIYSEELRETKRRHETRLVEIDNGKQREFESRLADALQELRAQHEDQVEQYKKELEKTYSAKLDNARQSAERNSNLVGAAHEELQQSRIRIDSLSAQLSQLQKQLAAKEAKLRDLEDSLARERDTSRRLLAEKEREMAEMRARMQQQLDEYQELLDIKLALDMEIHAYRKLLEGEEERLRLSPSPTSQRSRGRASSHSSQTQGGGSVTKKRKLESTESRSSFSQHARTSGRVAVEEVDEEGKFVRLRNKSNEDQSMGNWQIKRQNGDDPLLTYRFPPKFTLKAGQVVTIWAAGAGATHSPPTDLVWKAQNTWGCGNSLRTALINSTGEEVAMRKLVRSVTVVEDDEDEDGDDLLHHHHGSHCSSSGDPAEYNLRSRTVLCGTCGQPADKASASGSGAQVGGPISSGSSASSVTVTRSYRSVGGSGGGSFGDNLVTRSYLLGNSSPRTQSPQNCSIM
Sequence of UniProt Q9Y496 (Q9Y496 whole entry, looked up): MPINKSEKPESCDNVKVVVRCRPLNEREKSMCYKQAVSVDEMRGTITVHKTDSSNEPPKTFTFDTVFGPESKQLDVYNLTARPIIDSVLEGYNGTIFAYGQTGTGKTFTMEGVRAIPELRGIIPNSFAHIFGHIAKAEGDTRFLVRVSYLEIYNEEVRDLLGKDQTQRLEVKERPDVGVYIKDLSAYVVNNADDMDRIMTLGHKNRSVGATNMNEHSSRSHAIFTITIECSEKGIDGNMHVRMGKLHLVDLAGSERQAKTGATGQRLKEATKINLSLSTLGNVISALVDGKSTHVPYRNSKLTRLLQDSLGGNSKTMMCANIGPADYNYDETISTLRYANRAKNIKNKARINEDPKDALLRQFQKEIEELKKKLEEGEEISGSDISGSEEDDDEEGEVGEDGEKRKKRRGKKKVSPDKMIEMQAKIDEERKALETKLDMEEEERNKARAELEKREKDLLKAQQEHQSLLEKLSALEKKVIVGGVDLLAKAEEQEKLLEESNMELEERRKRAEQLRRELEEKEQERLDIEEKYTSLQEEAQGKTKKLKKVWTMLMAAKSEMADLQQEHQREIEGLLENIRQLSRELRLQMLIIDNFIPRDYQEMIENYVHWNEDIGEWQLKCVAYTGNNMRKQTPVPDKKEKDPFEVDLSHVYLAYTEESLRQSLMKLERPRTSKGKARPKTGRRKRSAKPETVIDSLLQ
Sequence of UniProt Q9BRT3 (Q9BRT3 whole entry, looked up): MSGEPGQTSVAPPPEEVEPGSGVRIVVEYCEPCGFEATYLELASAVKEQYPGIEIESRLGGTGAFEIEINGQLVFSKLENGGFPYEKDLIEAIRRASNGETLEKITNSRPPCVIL
Sequence of UniProt Q8IW41 (Q8IW41 whole entry, looked up): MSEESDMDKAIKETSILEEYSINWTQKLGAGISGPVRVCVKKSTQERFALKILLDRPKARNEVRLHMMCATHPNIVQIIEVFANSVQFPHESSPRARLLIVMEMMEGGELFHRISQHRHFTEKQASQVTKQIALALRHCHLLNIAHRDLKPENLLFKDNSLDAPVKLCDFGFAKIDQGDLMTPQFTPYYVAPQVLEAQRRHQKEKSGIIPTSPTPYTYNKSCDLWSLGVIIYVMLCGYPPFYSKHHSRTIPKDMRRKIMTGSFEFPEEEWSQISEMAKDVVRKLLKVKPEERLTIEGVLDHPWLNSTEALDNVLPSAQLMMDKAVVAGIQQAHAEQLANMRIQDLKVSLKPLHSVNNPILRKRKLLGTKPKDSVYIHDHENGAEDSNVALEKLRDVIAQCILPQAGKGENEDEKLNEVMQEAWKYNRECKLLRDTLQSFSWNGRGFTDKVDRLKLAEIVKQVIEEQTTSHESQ
Sequence of UniProt Q99661 (Q99661 whole entry, looked up): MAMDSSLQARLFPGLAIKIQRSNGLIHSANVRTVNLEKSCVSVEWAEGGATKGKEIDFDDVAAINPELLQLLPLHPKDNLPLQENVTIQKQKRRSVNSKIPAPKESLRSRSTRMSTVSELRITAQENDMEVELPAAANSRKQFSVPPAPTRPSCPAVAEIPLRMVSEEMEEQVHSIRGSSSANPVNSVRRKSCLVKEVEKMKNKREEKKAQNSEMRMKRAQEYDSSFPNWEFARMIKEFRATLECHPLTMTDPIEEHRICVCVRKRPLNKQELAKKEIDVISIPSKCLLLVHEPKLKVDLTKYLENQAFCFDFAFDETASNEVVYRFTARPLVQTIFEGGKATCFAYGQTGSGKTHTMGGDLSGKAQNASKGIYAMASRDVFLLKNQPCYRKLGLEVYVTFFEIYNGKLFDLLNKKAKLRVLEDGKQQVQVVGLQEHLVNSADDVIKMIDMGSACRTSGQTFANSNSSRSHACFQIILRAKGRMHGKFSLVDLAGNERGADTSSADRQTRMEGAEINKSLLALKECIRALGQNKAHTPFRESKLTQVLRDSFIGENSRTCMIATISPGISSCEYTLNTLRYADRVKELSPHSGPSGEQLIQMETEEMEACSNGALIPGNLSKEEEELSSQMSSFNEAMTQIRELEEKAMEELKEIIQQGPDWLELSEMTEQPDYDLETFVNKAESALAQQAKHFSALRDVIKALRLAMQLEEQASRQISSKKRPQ
Sequence of UniProt Q86VI4 (Q86VI4 whole entry, looked up): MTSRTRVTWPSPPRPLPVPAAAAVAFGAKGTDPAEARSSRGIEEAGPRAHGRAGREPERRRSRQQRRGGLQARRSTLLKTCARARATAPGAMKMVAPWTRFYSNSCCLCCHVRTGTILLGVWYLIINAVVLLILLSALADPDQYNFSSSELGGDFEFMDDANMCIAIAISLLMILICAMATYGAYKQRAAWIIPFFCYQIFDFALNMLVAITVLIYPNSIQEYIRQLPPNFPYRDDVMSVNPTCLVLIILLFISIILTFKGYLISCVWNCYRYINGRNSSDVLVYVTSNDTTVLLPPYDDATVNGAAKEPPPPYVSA
Sequence of UniProt P28300 (P28300 whole entry, looked up): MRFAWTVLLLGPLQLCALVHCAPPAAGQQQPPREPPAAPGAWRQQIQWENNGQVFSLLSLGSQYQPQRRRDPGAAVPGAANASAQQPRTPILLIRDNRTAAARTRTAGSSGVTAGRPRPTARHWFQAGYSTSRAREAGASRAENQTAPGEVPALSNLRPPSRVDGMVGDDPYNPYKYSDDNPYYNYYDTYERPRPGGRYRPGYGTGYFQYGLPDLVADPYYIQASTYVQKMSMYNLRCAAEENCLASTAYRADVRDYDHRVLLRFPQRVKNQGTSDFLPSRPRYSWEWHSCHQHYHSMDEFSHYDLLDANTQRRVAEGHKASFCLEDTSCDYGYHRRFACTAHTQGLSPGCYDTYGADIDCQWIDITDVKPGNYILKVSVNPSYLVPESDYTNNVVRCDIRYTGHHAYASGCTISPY

Work on KIF3A (UniProt Q9Y496) yielded a log2 fold change [1] of 0.027, a log2 fold change [2] of 0.039 and a log2 fold change [3] of 0.054. It also gave a log2 fold change [4] of 0.049 and a log2 fold change [5] of 0.002.
Target MIEN1 (UniProt Q9BRT3) has a log2 fold change [1] of 0.035, a log2 fold change [2] of 0.101 and a log2 fold change [3] of 0.014. For the same target, the log2 fold change [4] was -0.097 and the log2 fold change [5] was 0.019.
KDM5D isoform 3 (UniProt Q9BY66) showed a log2 fold change [1] of 0.2, a log2 fold change [2] of 0.086 and a log2 fold change [3] of 0.102. It also gave a log2 fold change [4] of -0.022 and a log2 fold change [5] of 0.037.
With LAPTM4B (UniProt Q86VI4) the log2 fold change [1] was -0.12.
Target MAPKAPK5 (UniProt Q8IW41) has a log2 fold change [1] of 0.042, a log2 fold change [2] of 0.001 and a log2 fold change [3] of 0.015. For the same target, the log2 fold change [4] was -0.069 and the log2 fold change [5] was -0.009.
IPP (UniProt Q9Y573) showed a log2 fold change [1] of 0.065.
MAP4K4 isoform 3 (UniProt O95819) was tested, and the log2 fold change [1] was 0.009, the log2 fold change [2] was 0.032 and the log2 fold change [3] was 0.044. For the same target, the log2 fold change [4] was 0.04 and the log2 fold change [5] was 0.264 (active).
Target LOX (UniProt P28300) has a log2 fold change [1] of -0.113.
In the case of LMNA (UniProt P02545), the log2 fold change [1] is reported as 0.043, the log2 fold change [2] is reported as -0.016 and the log2 fold change [3] is reported as -0.044. It also gave a log2 fold change [4] of -0.017 and a log2 fold change [5] of 0.052.
For MAP4 isoform 5 (UniProt P27816), the log2 fold change [1] was 0.077.
With KIF2C (UniProt Q99661) the log2 fold change [1] was -0.062, the log2 fold change [2] was -0.021 and the log2 fold change [3] was 0.094. For the same target, the log2 fold change [4] was 0.002 and the log2 fold change [5] was -0.029.
